Compounds with a hit are over-represented: about 12% of the library has one in this group of screens.
BAZ2B inh: BAZ2B (human) inhibition. Potency, µM (series often up to 114 µM), most hits filed as inhibitors. Q9UIF8. AlphaScreen BAZ2B-H3K14Ac peptide displacement. AID 504333. hit rate 4.4% among 360,000; note: nearly all actives have a fitted effect of over 60% in size
Target sequence (Q9UIF8 whole entry, looked up): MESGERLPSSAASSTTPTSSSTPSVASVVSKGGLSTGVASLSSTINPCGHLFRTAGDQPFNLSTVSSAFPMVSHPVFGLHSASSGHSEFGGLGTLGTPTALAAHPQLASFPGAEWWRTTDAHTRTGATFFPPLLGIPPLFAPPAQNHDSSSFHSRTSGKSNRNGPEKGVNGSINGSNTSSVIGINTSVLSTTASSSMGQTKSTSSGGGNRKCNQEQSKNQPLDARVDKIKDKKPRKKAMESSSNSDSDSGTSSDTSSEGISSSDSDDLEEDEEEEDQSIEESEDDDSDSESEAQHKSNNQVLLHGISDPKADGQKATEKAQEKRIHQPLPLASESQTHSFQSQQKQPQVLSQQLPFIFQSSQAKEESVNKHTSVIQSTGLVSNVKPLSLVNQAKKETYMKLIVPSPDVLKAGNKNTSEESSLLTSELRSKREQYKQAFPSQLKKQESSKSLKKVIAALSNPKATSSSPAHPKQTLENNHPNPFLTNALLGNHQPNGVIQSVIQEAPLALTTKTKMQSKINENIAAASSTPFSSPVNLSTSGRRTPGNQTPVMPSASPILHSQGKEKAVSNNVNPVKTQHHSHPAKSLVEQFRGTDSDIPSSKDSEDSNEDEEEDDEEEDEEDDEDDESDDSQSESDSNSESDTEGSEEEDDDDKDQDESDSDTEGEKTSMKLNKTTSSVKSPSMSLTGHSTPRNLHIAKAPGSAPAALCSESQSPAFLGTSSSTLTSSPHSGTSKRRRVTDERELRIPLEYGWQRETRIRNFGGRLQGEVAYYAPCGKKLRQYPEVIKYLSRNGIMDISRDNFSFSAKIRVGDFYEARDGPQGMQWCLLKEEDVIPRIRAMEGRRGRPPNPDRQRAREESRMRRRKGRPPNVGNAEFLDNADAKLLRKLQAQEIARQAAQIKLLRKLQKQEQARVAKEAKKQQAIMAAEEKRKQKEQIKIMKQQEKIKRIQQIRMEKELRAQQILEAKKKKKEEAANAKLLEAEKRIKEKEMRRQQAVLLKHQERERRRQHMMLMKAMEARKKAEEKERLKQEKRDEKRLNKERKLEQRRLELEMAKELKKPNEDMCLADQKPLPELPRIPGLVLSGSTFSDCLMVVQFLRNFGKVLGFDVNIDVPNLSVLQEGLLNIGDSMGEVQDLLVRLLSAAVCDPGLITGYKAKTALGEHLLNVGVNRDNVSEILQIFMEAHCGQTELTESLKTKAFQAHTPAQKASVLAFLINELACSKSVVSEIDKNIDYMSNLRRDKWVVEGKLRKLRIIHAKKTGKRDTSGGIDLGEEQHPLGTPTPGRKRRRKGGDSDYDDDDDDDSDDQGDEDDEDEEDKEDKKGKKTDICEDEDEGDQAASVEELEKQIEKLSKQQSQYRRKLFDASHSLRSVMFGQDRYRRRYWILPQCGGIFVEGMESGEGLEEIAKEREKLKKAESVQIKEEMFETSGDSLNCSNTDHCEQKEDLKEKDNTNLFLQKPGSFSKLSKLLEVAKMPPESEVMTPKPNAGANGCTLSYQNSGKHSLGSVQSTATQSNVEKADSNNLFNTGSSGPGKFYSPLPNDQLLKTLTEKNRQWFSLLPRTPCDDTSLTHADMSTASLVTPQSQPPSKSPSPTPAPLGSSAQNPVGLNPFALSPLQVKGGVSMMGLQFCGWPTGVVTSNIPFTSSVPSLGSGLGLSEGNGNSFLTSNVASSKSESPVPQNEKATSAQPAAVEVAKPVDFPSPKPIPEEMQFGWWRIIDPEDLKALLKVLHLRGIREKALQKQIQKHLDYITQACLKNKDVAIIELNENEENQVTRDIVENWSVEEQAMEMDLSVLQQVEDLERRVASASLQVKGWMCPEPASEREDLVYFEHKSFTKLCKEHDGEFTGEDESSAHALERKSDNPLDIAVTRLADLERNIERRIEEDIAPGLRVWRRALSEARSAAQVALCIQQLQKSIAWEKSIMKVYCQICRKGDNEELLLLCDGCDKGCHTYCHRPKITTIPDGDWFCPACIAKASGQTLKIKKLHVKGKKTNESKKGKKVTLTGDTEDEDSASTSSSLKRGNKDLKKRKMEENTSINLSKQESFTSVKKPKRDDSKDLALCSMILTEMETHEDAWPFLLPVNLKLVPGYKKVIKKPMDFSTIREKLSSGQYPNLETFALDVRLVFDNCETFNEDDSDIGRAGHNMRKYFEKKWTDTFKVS
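Compounds, titrated to a top concentration of 110 uM, were incubated 30 min at room temperature with preformed BAZ2B/acetyl-K14 H3 peptide complex (50 nM each). Proximity signal was measured by AlphaScreen after 20 min with beads.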
PLK1 PBD block: PLK1 (human) polo-box domain binding inhibition. Plk1 PBD binding of FITC phosphopeptide, fluorescence polarization. Potency, µM, actives largely listed as inhibitors. hit rate 2.8% among 360,000; note: series mostly up to about 57 µM; nearly all actives have a fitted effect of over 65% in size
HP1b chromo inh: inhibitors of HP1-beta chromodomain binding to methylated histone tails. Potency, µM (titrated, usually from 114 µM), usual class: inhibitors. AlphaScreen HP1-beta / biotin-H3K9me3 peptide binding. hit rate 0.56% among 390,000. P83916. AID 540317; note: nearly all actives have a fitted effect of over 70% in size
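HP1-beta protein (50 nM final) preincubated 30 min at room temperature with biotinylated H3(1-18)K9me3 peptide (50 nM) in PBS pH 7.4, 0.01% Tween-20, then compound added for 30 min. AlphaScreen streptavidin donor/nickel chelate acceptor beads (10 ug/mL final), 30 min dark, luminescence read.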
JMJD2A Tudor inh: inhibitors of human JMJD2A Tudor domain. O75164. AlphaScreen JMJD2A-Tudor / H3K4me3 peptide binding. Potency, µM (highest dose often 114 µM), actives largely listed as inhibitors. hit rate 4.4% among 390,000; note: nearly all actives have a fitted effect of over 50% in size
Sfp inh: blocks B. subtilis Sfp PPTase activity; Potency, µM, most hits filed as inhibitors; AID 1490; Biochemical Sfp PPTase activity, qHTS; Q9F4F7; hit rate 3.5% among 310,000;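 note: the enzyme is Sfp with the accession as filed and its product quenches rhodamine fluorescence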
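Fluorescence-quenching assay: 15 nM Sfp-PPTase preincubated 15 min at room temperature with compound, then 5 uM rhodamine-CoA and 12.5 uM BHQ-2-labelled YbbR peptide added. Fluorescence (ex 525/em 598 nm) read at start and after 30 min; difference gives rate.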
G9a inh: inhibitors of human histone lysine methyltransferase G9a; Q96KQ7; G9a H3K9 monomethylation, AlphaScreen, 2 h; Potency, µM (doses to about 102 µM), most hits filed as inhibitors; hit rate 8.8% among 350,000; note: nearly all actives have a fitted effect of over 75% in size
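AlphaScreen read-out: biotin-H3K9 peptide (500 nM) methylation by 20 nM enzyme with 20 uM SAM, 2 h at room temperature after 15 min compound preincubation; anti-monomethyl H3K9 antibody plus donor/acceptor beads, 10 min dark.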
Of the large screens only hits and unclear results are named; the others gave an inactive call; ! = not confirmed by another sample. Calls come from the whole dose curve; as a rule, active = well fitted curve in the direction sought with a large enough effect; inconclusive = small, poorly fitted or top-dose-only effect, or another doubt; inactive = no such curve, though single readings can be large; an effect the other way counts as inactive or inconclusive.

Cc1ccc(S(=O)(=O)N2CCN(c3cc4c(cc3[N+](=O)[O-])n(C)c(=O)n4C)CC2)cc1	BAZ2B inh inconclusive, G9a inh inconclusive
COc1ccc(C=C2SC(=S)NC2=O)cc1	none (no result: BAZ2B inh, Sfp inh, G9a inh)
COc1cc2c(cc1/C=C1/NC(=O)N(CC(=O)Nc3ccccc3)C1=O)OCO2	none
COC(=O)c1[nH]c2cc(OC)c(OC)cc2c1/C=N/Nc1ccccc1	G9a inh 35µM
COC(=O)c1ccc(NC(=O)CCc2nnc3ccc(N4CCC5(CC4)OCCO5)nn23)cc1	none
Nc1ncc(-c2ccccc2)n1CC1CCCO1 (centres undefined)	BAZ2B inh 20µM, PLK1 PBD block inconclusive, JMJD2A Tudor inh inconclusive, Sfp inh inconclusive
Cc1ccc(NC(=S)N(CCCN2CCCC2)Cc2cccn2Cc2ccc(Cl)cc2)cc1Cl	BAZ2B inh inconclusive, JMJD2A Tudor inh inconclusive, G9a inh 32µM
CCc1ccc2[nH]c(=O)c(CN(Cc3ccccc3OC)Cc3nnnn3Cc3ccco3)cc2c1	G9a inh inconclusive
O=C(NNc1ccccc1)Nc1ccccc1F	BAZ2B inh inconclusive, G9a inh 50.1µM
Cn1c(=O)c2sccc2n(Cc2ccccc2)c1=O	none
O=c1c(-c2ccccc2)c(O)c2cccc3c2n1CCC3	G9a inh 40µM
Cc1cccc2sc(NNC(=O)c3ccc(S(=O)(=O)N4CCc5ccccc5C4)cc3)nc12	BAZ2B inh 4µM, JMJD2A Tudor inh 8.9µM, Sfp inh inconclusive, G9a inh 40µM
COc1cc(/C=N/NC(=O)c2ccc(CSc3nncn3C)cc2)cc(OC)c1O	G9a inh 12.6µM
Cc1ccc(C2=Nn3c(COc4ccc(Cl)cc4)nnc3SC2CC(=O)O)cc1 (centres undefined)	BAZ2B inh inconclusive, PLK1 PBD block inconclusive, G9a inh 40µM
Cc1cccc(-n2c(CNC(=O)c3ccc(S(=O)(=O)N4CCCC4)cc3)n[nH]c2=S)c1	JMJD2A Tudor inh 10µM, G9a inh 0.71µM
CCN(CC)CCN1CCn2c3c(c4cc(C)ccc42)CCCC31 (centres undefined)	BAZ2B inh inconclusive, PLK1 PBD block inconclusive, JMJD2A Tudor inh 56µM, G9a inh inconclusive
CN(C)C(=O)OC1=C(c2ccccc2)Sc2ccccc2-n2cccc21	none (no result: BAZ2B inh, PLK1 PBD block, HP1b chromo inh, JMJD2A Tudor inh)
Clc1ccccc1N=C1NN=C(c2cccs2)CS1	G9a inh 89µM (no result: BAZ2B inh)
CN1C[C@@H]2[C@@H]3C(=O)N(Cc4ccccc4)C(=O)[C@@H]3[C@](Cc3ccccc3)(C1=O)N2C(=O)c1ccc(C(F)(F)F)cc1	none (no result: BAZ2B inh, Sfp inh, G9a inh)
CCOC(=O)c1[nH]c2ccccc2c1NC(=O)c1ccc(S(=O)(=O)N(C)C)cc1	none
COC(=O)CCC(C)C1CCC2C3CC[C@H]4CC(O)CC[C@@]4(C)C3CC(O)[C@]12C (some centres undefined)	none (no result: BAZ2B inh, PLK1 PBD block, HP1b chromo inh, JMJD2A Tudor inh, G9a inh)
C=C(C)C(O)/C=C/c1ccccc1OC (centres undefined)	none (no result: BAZ2B inh, PLK1 PBD block, HP1b chromo inh, JMJD2A Tudor inh, G9a inh)
S=c1[nH]nc(COc2ccccc2)n1Cc1ccccc1	JMJD2A Tudor inh 89.1µM, G9a inh 3.55µM
COc1cccc2cc(C(=O)C3=C(O)C(=O)N(CCN(C)C)C3c3ccc(F)cc3)oc12 (centres undefined)	G9a inh 50µM
N#C/C(=C\c1c(Oc2ccc(Br)cc2)nc2ccccn2c1=O)c1nc2ccccc2s1	G9a inh 2.8µM (no result: PLK1 PBD block, Sfp inh)
CCOc1cc(N2CCOCC2)c(OCC)cc1NC(=O)CN1C(=O)NC(Cc2ccccc2)C1=O (centres undefined)	G9a inh inconclusive
CC1(C)CC(=O)C(N=Nc2cc(C(F)(F)F)ccc2Cl)=C(O)C1	BAZ2B inh inconclusive, G9a inh inconclusive
CC(C(=O)Nc1ccc(Br)cc1)N(C)CC(=O)NCc1ccco1 (centres undefined)	G9a inh 8.9µM (no result: Sfp inh)
NCCc1cnc[nH]1	BAZ2B inh inconclusive, Sfp inh inconclusive, G9a inh 8.4µM!
CCCc1nn2c(=O)cc(COC(=O)c3ccc(NC(=O)COc4ccccc4F)cc3)nc2s1	none (no result: PLK1 PBD block, Sfp inh)
CCC(/C=C1\Oc2ccc(OC)cc2N1C)=C\c1sc2ccccc2[n+]1CCCS(=O)(=O)[O-]	none (no result: BAZ2B inh, Sfp inh, G9a inh)
CC1CCN(C(=O)CC2C(=O)Nc3c2c(=O)n(C)c(=O)n3Cc2ccccc2)CC1 (centres undefined)	G9a inh 8.9µM
